Compounds with a hit are over-represented: about 4% of the library has one in this group of screens.
D1 potentiator: enhances dopamine response at the human D1 receptor; P21728; HEK293 TREx D1 cells, calcium flux, dopamine EC20 potentiation; potentiation, % at 10 µM; 360,000 tested, 0.036% active; in the data active = potentiation above about 30%; note: 0% is about no effect
GRP78 ERSR act: induces the endoplasmic reticulum stress response in human glioma cells; AID 602332; 420,000 tested, 0.02% active; U87-MG GRP78 promoter luciferase reporter, 16 h; Potency, µM, for the others: at the top dose activation, hits mostly activators; active = well fitted activation curve with a large enough effect; inconclusive = small, poorly fitted or top-dose-only effect; inactive = no such curve, though single readings can be large or run the other way; note: potency is the fitted concentration of half-maximal effect; series mostly up to about 76 µM; % of control where 0% means no effect; nearly all actives have a fitted effect of over 35% in size
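Stably transfected U87-MG glioma cells carrying a GRP78-based luciferase sensor; 16 h compound incubation. Luminescence end-point read 10 min after Bright-Glo addition at room temperature.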
TRHR agonist: TRH receptor (human) agonism; P34981; TRHR cells, calcium flux fluo-8, FDSS agonist mode; activation, % at 2 µM; 360,000 tested, 0.18% active; AID 493084; note: 0% is about no effect
Target sequence (P34981 whole entry, looked up): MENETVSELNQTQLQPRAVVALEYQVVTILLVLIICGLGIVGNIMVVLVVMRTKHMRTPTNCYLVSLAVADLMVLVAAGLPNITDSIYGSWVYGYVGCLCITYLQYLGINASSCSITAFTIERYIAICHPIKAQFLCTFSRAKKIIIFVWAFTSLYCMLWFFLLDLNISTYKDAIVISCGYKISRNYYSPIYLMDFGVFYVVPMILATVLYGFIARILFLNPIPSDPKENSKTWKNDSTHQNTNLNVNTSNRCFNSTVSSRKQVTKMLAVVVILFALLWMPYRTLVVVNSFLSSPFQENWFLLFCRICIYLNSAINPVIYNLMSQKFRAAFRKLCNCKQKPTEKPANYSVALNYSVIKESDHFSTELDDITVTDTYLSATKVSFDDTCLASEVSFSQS
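In this calcium-flux screen, cells bearing human TRHR are dye-loaded with fluo-8, baselined for 10 cycles, then exposed to library compounds; positive kinetic calcium responses during the agonist phase mark hits, with TRH as control.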
D1 ag: activates the human D1 dopamine receptor; P21728; HEK293 T-REx D1 cells, calcium flux, agonist mode; activation, % at 2 µM; 360,000 tested, 1% active; note: 0% is about no effect
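Inducible HEK293 T-REx D1 cells, force-coupled to calcium signalling, were plated at 4000 cells/well with tetracycline and held overnight at 30 C. After no-wash calcium dye loading, compound-evoked calcium rise over 180 s flagged agonists.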
TRHR PAM: allosterically enhances the human TRH receptor. 360,000 tested, 0.66% active. AID 493056. enhancement, % at 2 µM. P34981. TRHR cells, fluo-8 calcium fluorescence, EC20 TRH enhancement; in the data active = enhancement above about 30%; note: 0% is about no effect
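Enhancer read-out: after compound pinning and an initial kinetic agonist-mode read, an EC20 of TRH (10 nM final) was injected and fluo-8 calcium signal (Ex 480/Em 530) followed at 1 s/cycle for 100 cycles in TRHR-expressing cells.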
D1 antag: blocks dopamine activation of the human D1 receptor. P21728. HEK293 TREx D1 cells, calcium flux, dopamine EC80; hits give low values. activity change, negative = inhibition, % at 10 µM. 360,000 tested, 3.2% active. AID 504652; in the data active = activity change below about -30%; note: % is set by controls: 0 for no effect and ±100 for the full control effect
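Cells carrying a force-coupled, tetracycline-inducible human D1 receptor report calcium flux. Each well gets a 10 s baseline, compound with 180 s monitoring, then an EC80 dopamine stimulus with a second 180 s kinetic read.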
* marks the source's active call; other numbers are inactive results. Cut-off read from the data, not from the text of the source, unless noted: active = activation above about 30%; inactive = the rest.

`CCc1ccc(/C=C/C(=O)c2ccc(S(=O)(=O)N(C)C)cc2)cc1` gave D1 potentiator 0, GRP78 ERSR act -4%, TRHR agonist 0, D1 ag 50*, TRHR PAM -1 and D1 antag -62*.
`CCN1C(=O)[C@H]2[C@H]3[C@H](O)[C@H](O)C/C(=N/O[C@@H](C)CN4CCCc5nc(C)c(C)cc54)[C@@H]3CC[C@@H]2C1=O` gave GRP78 ERSR act -3%.
`COc1ccc(C(=O)NC(C(=O)NCc2ccccc2OC)C(C)C)cc1` (configuration not stated) gave D1 potentiator -8, GRP78 ERSR act 2%, TRHR agonist 1, D1 ag -1, TRHR PAM -3 and D1 antag -13.
COc1ccc(OC)c(CCNC(=O)C2=C(C)C(=O)OC23CCC(C)CC3)c1 (configuration not stated) was read as D1 potentiator -2, TRHR agonist 0, D1 ag 1, TRHR PAM -7 and D1 antag 2.
`CCn1cc(S(=O)(=O)c2ccccc2)c(=O)c2cc(F)c(F)cc21` gave D1 potentiator 2, GRP78 ERSR act -4%, TRHR agonist 0, D1 ag 1, TRHR PAM 43* and D1 antag -7.
`O=C(CSc1ccncc1)NCC1Cc2cccc(-c3cncnc3)c2O1` (configuration not stated) gave GRP78 ERSR act -3%.
CCN(CC)S(=O)(=O)c1cccc(C(=O)NCC2(N3CCOCC3)CCCCC2)c1 was read as D1 potentiator -4, GRP78 ERSR act -3%, TRHR agonist 0, D1 ag 2, TRHR PAM -14 and D1 antag -7.
COc1ccc(Br)cc1C1CC(=O)N2CN(C)CSC2=C1C#N (configuration not stated) was read as D1 potentiator -8, GRP78 ERSR act -1%, TRHR agonist 0, D1 ag 3, TRHR PAM -3 and D1 antag -7.
Screening CCOc1ccc(Oc2c(/C=N/NC(=O)C3CC3)c(C)nn2-c2ccccc2)cc1 returned D1 potentiator -8, GRP78 ERSR act -4%, TRHR agonist 0, D1 ag 2, TRHR PAM 8 and D1 antag -18.
COc1ccc(C2CCCN2C(=S)Nc2cccc(C)c2)cc1OC (configuration not stated) was read as D1 potentiator 3, GRP78 ERSR act 0%, TRHR agonist -1, D1 ag 3, TRHR PAM 2 and D1 antag -59*.
For COc1ccc(Nc2cc(C(=O)NCCCN(C)C3CCCCC3)c3ccccc3n2)c(OC)c1 the results were D1 potentiator -2, GRP78 ERSR act -4%, TRHR agonist 3, D1 ag 34*, TRHR PAM 0 and D1 antag -14.
CC(=O)N1CCCc2cc(S(=O)(=O)N(C)CC(=O)Nc3ccccc3)ccc21 was read as GRP78 ERSR act -4%.
Screening C=CC[C@@H]1C=C[C@H](O/N=C(\C)CCN2CCCc3nc(C)c(C)cc32)[C@H](CO)O1 returned GRP78 ERSR act -5%.
COc1cc([N+](=O)[O-])cc(/C=C2/SC(=S)N(Cc3ccccc3)C2=O)c1O was read as D1 potentiator 0, GRP78 ERSR act -3%, TRHR agonist 24, D1 ag 110*, TRHR PAM 2 and D1 antag -3.
Screening O=C(NNC(=S)NC(=O)c1cccc([N+](=O)[O-])c1)c1ccc(Br)cc1 returned D1 potentiator -3, GRP78 ERSR act -4%, TRHR agonist 6, D1 ag 32*, TRHR PAM -7 and D1 antag 4.
`Cn1nnnc1SCCCNCc1ccccc1OCc1ccc(Cl)cc1` gave D1 potentiator 0, GRP78 ERSR act -3%, TRHR agonist 2, D1 ag 75*, TRHR PAM -9 and D1 antag -39*.
For CCN=C1S/C(=C\c2sccc2C)C(=O)N1CC the results were D1 potentiator -4, GRP78 ERSR act 10%, TRHR agonist 0, D1 ag 1, TRHR PAM 12 and D1 antag -18.
`CC1(C)O[C@@H]2[C@H](O1)[C@@H](COS(=O)(=O)O)O[C@H]2n1cnc2c(N)ncnc21` gave D1 potentiator -4, TRHR agonist 0, D1 ag 3, TRHR PAM 2 and D1 antag -31*.
Screening CC(C)NC(=O)NC(=O)CSc1nnc(COc2ccccc2F)n1C(C)C1CC2CCC1C2 (configuration not stated) returned D1 potentiator 2, GRP78 ERSR act -1%, TRHR agonist 0, D1 ag 5, TRHR PAM -7 and D1 antag 25.
For CCn1nc([N+](=O)[O-])c(C(C#N)c2nc3cc(C(F)(F)F)ccc3s2)c(Cl)c1=O (configuration not stated) the results were D1 potentiator 5, GRP78 ERSR act inconclusive, TRHR agonist -1, D1 ag 4, TRHR PAM 13 and D1 antag -38*.
`COc1ccc(/C=N/NC(=O)c2cccnc2)cc1` gave D1 potentiator 0, GRP78 ERSR act -2%, TRHR agonist 0, D1 ag 4, TRHR PAM 3 and D1 antag 8.
Screening CCc1nc2ccccc2c(C(=O)NCc2ccccc2)c1C returned D1 potentiator -3, GRP78 ERSR act -3%, TRHR agonist -2, D1 ag 1, TRHR PAM -6 and D1 antag -49*.
For COC(=O)c1ccccc1NC(=O)c1cc(-c2ccc(C)cc2)on1 the results were D1 potentiator -10, GRP78 ERSR act -4%, TRHR agonist 0, D1 ag 3, TRHR PAM -6 and D1 antag 3.
Screening CCOc1cc(/C=N/NC(=O)CSc2nncn2C)ccc1OC(=O)c1ccc(Cl)cc1 returned D1 potentiator -5, GRP78 ERSR act -6%, TRHR agonist -1, D1 ag -1, TRHR PAM 30* and D1 antag -55*.
For CCCN(CCC)CCCNC(=S)Nc1ccc2nc3n(c(=O)c2c1)CCCCC3 the results were D1 potentiator -10, GRP78 ERSR act -2%, TRHR agonist 0, D1 ag 0, TRHR PAM 2 and D1 antag -30*.
CCOc1ccc2c(c1)c(=O)c(S(=O)(=O)c1ccc(Cl)cc1)cn2Cc1ccccc1C was read as D1 potentiator -2, GRP78 ERSR act -3%, TRHR agonist 1, D1 ag 2, TRHR PAM 40* and D1 antag -3.
Screening Cc1ccc(C)c(NC(=O)C(c2ccccc2)N2Cc3ccccc3C2=O)c1 (configuration not stated) returned D1 potentiator 7, GRP78 ERSR act -3%, TRHR agonist 0, D1 ag 6, TRHR PAM 32* and D1 antag -7.

Screens as filed in PubChem BioAssay.
